From PubChem BioAssay
Pf growth 96h: Primary qHTS for delayed death inhibitors of the malarial parasite plastid, 96 hour incubation; P. falciparum luciferase reporter growth, 96 h; Potency, µM (top dose mostly 28.7 µM), without a hit: at the highest dose activity change, negative = inhibition, most hits filed as inhibitors; hit rate 6.9% among 320,000; AID 504834, 2011
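Two-generation exposure (96 h) targets delayed-death phenotype. Reporter parasites carrying integrated firefly luciferase, in red cells at 2% hematocrit and 0.05% parasitemia final, kept at 37 C, 5% CO2; luminescence loss indicates inhibition.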
HCV inh: qHTS Assay for Inhibitors of Hepatitis C Virus (HCV); hit rate 3.4% among 340,000; Huh7.5.1 HCVcc-Cre infection, luciferase reporter, 44 h; Potency, µM (doses to about 41.8 µM), without a hit: top-dose activity change, negative = inhibition, hits mostly inhibitors; AID 651820, 2012
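Antiviral activity was scored by luciferase reporter output from cells infected with HCVcc-Cre (~0.5 moi) in presence of compound, 44 h infection period, cells seeded 1,000/well 4 h prior.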
Pf growth 48h: Primary qHTS for delayed death inhibitors of the malarial parasite plastid, 48 hour incubation. hit rate 5.9% among 310,000. Potency, µM (titrated, usually from 28.7 µM), for inactives: top-dose activity change, negative = inhibition, hits mostly inhibitors. P. falciparum luciferase growth in erythrocytes, 48 h
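Luciferase-expressing parasites in RBCs, 2% Hct / 0.1% parasitemia final; RPMI 1640 + 0.5% Albumax; 37 C, 5% CO2, one generation; luminescence read-out, lower signal = inhibition.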
AMA1 RON2 block: qHTS for Inhibitors of AMA1-RON; Towards Development of Antimalarial Drug Lead: Primary Screen; AlphaScreen AMA1-biotinylated RON2 peptide binding; Plasmodium falciparum AMA1 (3D7) - RON2 peptide interaction; Potency, µM (titrated, usually from 58.2 µM), for the others: at the top dose activity change, negative = inhibition, usual class: inhibitors; hit rate 0.2% among 360,000;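 further: 0% = vehicle wells and -100% = peptide control; nearly all actives have a fitted effect of over 45% in size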
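AMA1 (3D7) with his tag at 25 nM final met compounds first, then biotinylated RON2 peptide at 25 nM; detection used donor plus acceptor beads, 10 µg/mL apiece, read by AlphaScreen after 30 min at room temperature.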
* marks the source's active call; other numbers are inactive results; ? = inconclusive; . = no result given; [ ] = another dose, or the depositor's remark. This is a sample that favours compounds with a hit; in the whole collection about 11% have one here. The call rests on the fitted dose curve; in most records, active means well fitted curve in the direction sought with a large enough effect; inconclusive means small, poorly fitted or top-dose-only effect, or another doubt; inactive means no such curve, though single readings can be large; an effect the other way counts as inactive or inconclusive. Unless noted, on the % scale 0 is the no-effect control and ±100 the full control effect; potency means the concentration at half of the fitted maximal effect.

SMILES	Pf growth 96h	HCV inh	Pf growth 48h	AMA1 RON2 block
N/C(=N\OC(=O)c1ccc(F)cc1)c1ccccc1	10µM*	2%	34%	31%
CCCn1c(SCC(=O)N2CCN(C(C)=O)CC2)nc2sc3c(c2c1=O)CCC3	13µM*	1%	?	146%
Nc1c(C(=O)OCC2CCCO2)c2nc3ccccc3nc2n1Cc1cccs1 (stereo unspecified)	3.7µM*	-27%	?	9%
O=C(O)Cn1nc(C(F)(F)F)c2c1CCCC2	43%	1%	28%	1%
CCc1noc(C)c1C(=O)N1CCSC1=Nc1cccc(Cl)c1C	2.9µM*	-23%	?	1%
COc1ccc(CN2CC(=O)N(c3cc(Cl)ccc3C)C2=S)cc1OC	0%	?	7.4µM*	-13%
CC(C)N(C(=O)[C@H]1CC(CC(=O)NCc2cccc(C(F)(F)F)c2)C(=O)N2CCc3c([nH]c4ccccc34)[C@]12C)C(C)C (stereo partly specified)	.	10µM*	.	-16%
Cn1cc(C(F)(F)F)nc1-c1ccc(OCC(O)CNCCOc2ccc(O)c(C(N)=O)c2)cc1 (stereo unspecified)	?	?	9.3µM*	-4%
CCc1ccccc1N1C(=O)CN(Cc2cc(OC)c(OC)c(OC)c2)C1=S	?	32µM*	5.2µM*	-6%
COc1ccc(NC(=O)Nc2c(C)n(C)n(-c3ccccc3)c2=O)c(OC)c1	16%	-13%	3%	7%
CN(C)c1ccc(/C=C(/NC(=O)c2ccccc2Cl)C(=O)NCCN2CCOCC2)cc1	0%	2%	6%	5%
CCn1c(SCC(=O)Nc2ccc3c(c2)OCCO3)nnc1-c1ccccn1	2.1µM*	3%	0%	-16%
CN1C(CCl)Nc2cc(Cl)c(S(N)(=O)=O)cc2S1(=O)=O (stereo unspecified)	12µM*	25%	-20%	1%
Cc1ccc2c(c1)C1CN(C)CCC1N2S(=O)(=O)c1cccc(C(F)(F)F)c1 (stereo unspecified)	?	-27%	?	-9%
COc1cccc(OC)c1OCCOc1ccc(C(=O)c2ccccc2)cc1	0.37µM*	?	3%	8%
COCCNC(=O)c1c(N)n(CCC(C)C)c2nc3ccccc3nc12	?	?	.	16%
CCOc1cc2c(cc1OCC)-n1cccc1C(c1ccccc1OC)NC2 (stereo unspecified)	0%	-26%	10µM*	?
COc1ccc(S(=O)(=O)NCCC(=O)Nc2ccc(C)cc2)cc1	21%	-15%	3%	-7%
COc1cc2c(cc1OC)-c1cc(NC3CCCCCCC3)nc(=O)n1CC2	7.4µM*	-11%	?	0%
CCCc1cc(=O)[nH]c2nnc(SCC(=O)Nc3ccc4c(c3)OCCO4)n12	41%	32%	21%	-22%
CCCCC1=CC2=CC(=O)C(C)(OC(=O)CC)C(=O)C2=CN1CCc1c[nH]c2ccccc12 (stereo unspecified)	10µM*	?	8.3µM*	1%
O=C(CCC(=O)Nc1nnc(C2CCCCC2)s1)NCC1CCCO1 (stereo unspecified)	-28%	19%	.	1%
CCCCn1c(SCC(N)=O)nc2sc3c(c2c1=O)CCC3	?	?	-4%	-2%
Cc1ccc(S(=O)(=O)NCCC2=CCCCC2)cc1C(N)=O	10µM*	?	15%	-13%
CC(C)(C)OC(=O)NCCCC[C@H](NC(=O)c1[nH]cnc1C(=O)N[C@@H](Cc1ccccc1)C(=O)OC(C)(C)C)C(=O)OC(C)(C)C	3.7µM*	-13%[8.37 µM]	2.9µM*	108%
SMILES	Pf growth 96h	HCV inh	Pf growth 48h	AMA1 RON2 block
CCCCN1C[C@H](C)[C@@H](CC(=O)NC)C1=O	.	.	.	0%
FC(F)Sc1ccc(-n2c(-c3ccc(Cl)cc3)c[n+]3c2CCC3)cc1	?	5%	?	4%
COc1ccc(C(CNC(=O)Cc2ccc(Cl)c(Cl)c2)N2CCCCC2)cc1 (stereo unspecified)	2.1µM*	3%	?	-10%
CCCNc1nc(Nc2ccc(C)cc2)nc(N2CCCC2)n1	2.1µM*	10µM*	.	-12%
CCN(CC)CCCCNc1ncc2cc(-c3cc(OC)cc(OC)c3)c(NC(=O)NC(C)(C)C)nc2n1	9.3µM*	?	?	-1%
O=C(NCC1CCCO1)C(c1ccccn1)N(Cc1ccccc1Cl)C(=O)CN1C(=O)c2ccccc2S1(=O)=O (stereo unspecified)	10%	17%	4%	1%
COc1cccc(-c2nn(-c3ccccc3)cc2C(=O)O)c1	21%	7%	-9%	4%
Cc1csc2nc(CNC(=O)C3CC=CCC3C(=O)O)cn12 (stereo unspecified)	8%	-9%	13%	66%
CC1(C)Cc2cccc(OCC(=O)N3CCN(S(=O)(=O)c4ccc(F)cc4)CC3)c2O1	9.3µM*	-19%	?	-12%
CC(=O)N1C(=O)N(C(C)=O)C2C1N(C)C(=O)N2C(C)=O (stereo unspecified)	-5%	8%	21%	7%
N#C/C(=C\C=C\c1ccccc1)C(=O)N1CCCC1	?	9%	7.4µM*	-1%
CCCCCCn1c(NCC)nc2c1c(=O)n(C)c(=O)n2C	?	5.6µM*	3.3µM*	-1%
CN(C)c1ccc(/C=C/c2ccc3c4ccccc4ccc3[n+]2-c2ccccc2)cc1	?	1µM*	8.3µM*	11µM*
Cc1cccc(N=C2Sc3nc4c(C)c(C)ccc4cc3CN2CCN2CCOCC2)c1	7.4µM*	13µM*	12µM*	-17%
COc1ccc(C(=O)N2CCc3cc4c(cc3C2C)OCCCO4)cc1 (stereo unspecified)	13µM*	1.6µM*	?	-4%
CC(=O)Nc1ccc(NC(=O)CC(c2ccccc2)c2ccccc2)cc1	134%	6%	12µM*	5%
Nc1ccn(C2OC(CCl)C(O)C2O)c(=O)n1 (stereo unspecified)	.	.	.	11%
CCN(CC(=O)Nc1ccc(NC(C)=O)cc1)C(=O)CSC(c1ccccc1)c1ccccc1	-21%	10µM*	?	-1%
O=C(NCc1ccco1)C1CC(c2ccc(C(F)(F)F)cc2)=NO1 (stereo unspecified)	.	?	.	-3%
Cc1c(Cl)cccc1NC(=S)N1CCC(N(C)CC2CCCO2)CC1 (stereo unspecified)	6.6µM*	-9%	4%	2%
COc1ccc(Cl)cc1C(=O)Nc1ccc(NC(=O)C(C)C)cc1	17%	4µM*	-23%	6%
COc1ccc(S(=O)(=O)N2CCN=C2SCc2cccc(C)c2)cc1	?	2%	?	18%
COc1ccc(C2(OC)Oc3cc(OC)ccc3C(=O)C2(O)OC)cc1 (stereo unspecified)	.	?	.	-12%
O=C(Nc1ccc(Br)cc1)c1cccc(N2C(=O)C3CCCCC3C2=O)c1 (stereo unspecified)	1%	.	17%	8%
Cc1cc(S(=O)(=O)c2ccc(Cl)cc2)nc(S(=O)(=O)c2ccc(Cl)cc2)c1C#N	.	.	.	-11%
C(=C\c1ccccc1)/C=N/Nc1nc2ccccc2s1	122%	-7%	136%	48%
CCc1ccc(N2CCN(C(=O)N3CCOCC3)CC2)cc1	38%[5.75 µM]	11%	8%	-2%
COc1ccc(CCNC(=O)CC2(CC3=NS(=O)(=O)c4ccccc4N3)CCCC2)cc1OC	10%	?	?	-5%
